Test results reported in the supplement of paper PMC10849652.
The full data set covers some 7,900 targets. This sample favours those with a hit. About 0.6% of all pairs of compound and target were hits.

Experiments:
Experiment in all cases: log2 fold change, soluble protein after heating vs DMSO (PISA); higher = thermal stabilisation; K562 cells, 10 uM, 30 min; active = over 0.2 and 3.5 SD of the protein, either way, in both replicates (recomputed)
[1] = compound: CS(=O)(=O)c1ccc(-c2cnc(N)c(C(=O)Nc3ccccc3)n2)cc1
Procedure, shortened: (§1)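 K562 cells at 2×10^6 cells/mL were treated for 30 min with 10 μM compound, and aliquots were heated for 3 min over 48°C-58°C before pooling. Extraction used PBS with 0.5% NP-40 at 4°C, and soluble protein was the supernatant after 21,000xg for 90 min, measured by TMTpro 16plex LC-MS/MS with channel sums equalised. Thermal stability values, relative to control samples and from duplicates, are log2 fold changes.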

[2] = compound: C[C@@H](Oc1cc(-c2cnn(C3CCNCC3)c2)cnc1N)c1c(Cl)ccc(F)c1Cl [crizotinib]
Procedure, shortened: as §1

[3] = compound: C[C@@H]1COCCN1C2=NC(=NC(=C2)C3(CC3)S(=O)(=O)C)C4=C5C=CNC5=CC=C4
Procedure, shortened: as §1

[4] = compound: C[C@H](C1=CC=C(C=C1)C(=O)NC2=C3C=CNC3=NC=C2)N
Procedure, shortened: as §1

[5] = compound: C[C@H](Nc1ncnc2nc[nH]c12)c1cc2cccc(Cl)c2c(=O)n1-c1ccccc1 [duvelisib]
Procedure, shortened: as §1

[6] = compound: Cc1cc(Nc2cc(CN3CCOCC3)c3nc(C)c(Cc4ccc(Cl)cc4F)n3n2)n[nH]1 [gandotinib]
Procedure, shortened: as §1

[7] = compound: Cc1cc(Nc2cc(N3CCN(C)CC3)nc(Sc3ccc(NC(=O)C4CC4)cc3)n2)n[nH]1 [tozasertib]
Procedure, shortened: as §1

[8] = compound: Cc1cc(SCc2sc(-c3ccc(C(F)(F)F)cc3)nc2C)ccc1OCC(=O)O
Procedure, shortened: as §1

[9] = compound: Cc1ccc(-n2nc(C(C)(C)C)cc2NC(=O)Nc2ccc(OCCN3CCOCC3)c3ccccc23)cc1 [doramapimod]
Procedure, shortened: as §1

[10] = compound: Cc1ccc(C(=O)N(CCCN)[C@@H](c2nc3cc(Cl)ccc3c(=O)n2Cc2ccccc2)C(C)C)cc1 [ispinesib]
Procedure, shortened: as §1

[11] = compound: Cc1ccc(NC(=O)c2ccc(CN3CC[C@H](N(C)C)C3)c(C(F)(F)F)c2)cc1Nc1nccc(-c2cncnc2)n1 [bafetinib]
Procedure, shortened: as §1

[12] = compound: Cc1cccc(CC(=O)N2CCc3c2ccc(-c2cn(C)c4ncnc(N)c24)c3F)n1
Procedure, shortened: as §1

[13] = compound: Cc1cn(-c2cc(NC(=O)c3ccc(C)c(Nc4nccc(-c5cccnc5)n4)c3)cc(C(F)(F)F)c2)cn1 [nilotinib]
Procedure, shortened: as §1

[14] = compound: Cc1nc(Nc2n[nH]c3c2CN(C(=O)N[C@H](CN(C)C)c2ccccc2)C3(C)C)c2sccc2n1
Procedure, shortened: as §1

[15] = compound: Cc1nc(Nc2ncc(C(=O)Nc3c(C)cccc3Cl)s2)cc(N2CCN(CCO)CC2)n1 [dasatinib]
Procedure, shortened: as §1

[16] = compound: Cc1ncc(-c2ccnc(Nc3ccc(S(C)(=O)=O)cc3)n2)n1C(C)C
Procedure, shortened: as §1

[17] = compound: Cn1cc(-c2ccc3c(c2)CCN3C(=O)Cc2cccc(C(F)(F)F)c2)c2c(N)ncnc21
Procedure, shortened: as §1

[18] = compound: Cn1cc(-c2ccc3nnc(C(F)(F)c4ccc5ncccc5c4)n3n2)cn1
Procedure, shortened: as §1

[19] = compound: Cn1cncc1[C@@](N)(c1ccc(Cl)cc1)c1ccc2c(c1)c(-c1cccc(Cl)c1)cc(=O)n2C [tipifarnib]
Procedure, shortened: as §1

[20] = compound: FC(F)(F)c1ccc(/C=C/c2nc(COc3ccc(CCCCn4ccnn4)cc3)co2)cc1 [mubritinib]
Procedure, shortened: as §1

Measured: log2 fold change

HIKESHI (UniProt Q53FT3)
Sequence of UniProt Q53FT3 (Q53FT3 whole entry, looked up): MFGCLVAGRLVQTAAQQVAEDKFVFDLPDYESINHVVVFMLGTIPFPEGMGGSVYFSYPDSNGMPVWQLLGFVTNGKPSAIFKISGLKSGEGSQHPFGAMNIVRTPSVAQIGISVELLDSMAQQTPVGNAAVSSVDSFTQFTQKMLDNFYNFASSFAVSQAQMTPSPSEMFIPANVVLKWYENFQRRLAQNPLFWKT
inactive: [1] -0.007 | [2] 0.067 | [3] 0.182 | [4] -0.023 | [5] 0.101 | [6] -0.033 | [7] 0.023 | [8] -0.021 | [9] -0.013 | [10] 0.192 | [11] -0.003 | [12] 0.02 | [13] -0.062 | [14] 0.018 | [15] 0.079 | [16] 0.009 | [17] 0.043 | [18] 0.065 | [19] -0.043 | [20] 0.025

HADHA (UniProt P40939)
Sequence of UniProt P40939 (P40939 whole entry, looked up): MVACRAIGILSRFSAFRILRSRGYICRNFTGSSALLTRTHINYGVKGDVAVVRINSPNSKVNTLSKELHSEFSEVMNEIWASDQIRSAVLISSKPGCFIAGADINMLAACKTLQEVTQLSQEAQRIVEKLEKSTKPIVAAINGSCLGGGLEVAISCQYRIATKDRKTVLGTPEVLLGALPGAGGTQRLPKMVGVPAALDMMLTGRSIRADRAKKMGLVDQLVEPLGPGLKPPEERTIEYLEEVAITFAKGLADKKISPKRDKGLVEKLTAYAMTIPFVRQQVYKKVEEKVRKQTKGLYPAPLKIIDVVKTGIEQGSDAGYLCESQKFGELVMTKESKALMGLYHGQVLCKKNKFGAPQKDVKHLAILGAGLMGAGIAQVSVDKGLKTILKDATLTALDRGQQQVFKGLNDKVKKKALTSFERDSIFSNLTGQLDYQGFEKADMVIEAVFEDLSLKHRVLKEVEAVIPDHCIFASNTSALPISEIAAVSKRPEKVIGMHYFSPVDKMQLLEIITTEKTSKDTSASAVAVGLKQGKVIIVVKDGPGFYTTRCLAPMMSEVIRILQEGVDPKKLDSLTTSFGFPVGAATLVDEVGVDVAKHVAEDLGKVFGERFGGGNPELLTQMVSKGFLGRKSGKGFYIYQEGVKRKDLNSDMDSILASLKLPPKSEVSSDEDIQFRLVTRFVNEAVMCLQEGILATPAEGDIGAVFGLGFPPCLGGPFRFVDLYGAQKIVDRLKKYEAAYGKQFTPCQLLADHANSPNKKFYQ
active: [20] 0.685
inactive: [1] -0.058 | [2] 0.079 | [3] 0.068 | [4] -0.017 | [5] 0.201 | [6] 0.086 | [7] -0.154 | [8] 0.154 | [9] 0.176 | [10] 0.171 | [11] 0.293 | [12] 0.097 | [13] 0.049 | [14] -0.078 | [15] -0.05 | [16] 0.036 | [17] 0.203 | [18] 0.069 | [19] -0.304

GCLM (UniProt P48507)
Sequence of UniProt P48507 (P48507 whole entry, looked up): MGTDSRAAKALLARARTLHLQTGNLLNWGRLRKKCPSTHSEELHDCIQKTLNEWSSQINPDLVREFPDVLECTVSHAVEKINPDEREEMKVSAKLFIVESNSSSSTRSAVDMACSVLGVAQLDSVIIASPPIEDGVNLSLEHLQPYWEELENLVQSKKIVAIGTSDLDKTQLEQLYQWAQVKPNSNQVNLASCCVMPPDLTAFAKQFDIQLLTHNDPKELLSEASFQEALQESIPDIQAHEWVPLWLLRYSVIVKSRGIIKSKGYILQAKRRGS
inactive: [1] 0.058 | [2] -0.003 | [3] 0.042 | [4] -0.019 | [5] -0.007 | [6] -0.15 | [7] 0.108 | [8] 0.06 | [9] -0.072 | [10] 0.076 | [11] 0.016 | [12] 0.072 | [13] -0.101 | [14] -0.015 | [15] -0.095 | [16] 0.019 | [17] 0.042 | [18] -0.051 | [19] -0.133 | [20] 0.023

GLUD2 (UniProt P49448)
Sequence of UniProt P49448 (P49448 whole entry, looked up): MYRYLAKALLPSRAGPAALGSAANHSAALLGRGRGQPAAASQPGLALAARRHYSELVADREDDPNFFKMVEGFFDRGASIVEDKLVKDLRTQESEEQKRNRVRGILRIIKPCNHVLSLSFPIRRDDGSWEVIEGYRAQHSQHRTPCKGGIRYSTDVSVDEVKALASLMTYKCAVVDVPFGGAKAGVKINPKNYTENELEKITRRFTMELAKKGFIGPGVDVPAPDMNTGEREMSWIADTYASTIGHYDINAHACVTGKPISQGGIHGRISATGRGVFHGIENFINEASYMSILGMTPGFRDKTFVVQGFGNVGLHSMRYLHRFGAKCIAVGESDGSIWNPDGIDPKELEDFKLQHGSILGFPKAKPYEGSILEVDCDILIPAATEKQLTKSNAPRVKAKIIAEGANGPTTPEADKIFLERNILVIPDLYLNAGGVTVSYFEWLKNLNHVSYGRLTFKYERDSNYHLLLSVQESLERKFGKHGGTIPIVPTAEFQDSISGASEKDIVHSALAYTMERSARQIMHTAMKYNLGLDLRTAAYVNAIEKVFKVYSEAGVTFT
inactive: [1] 0.102 | [2] 0.003 | [3] 0.011 | [4] -0.062 | [5] 0.191 | [6] 0.064 | [7] -0.095 | [8] 0.016 | [9] 0.041 | [10] 0 | [11] 0.234 | [12] 0.02 | [14] 0.21 | [15] -0.021 | [16] -0.031 | [18] -0.028 | [19] 0.079 | [20] 0.041
active: [13] 0.478 | [17] 0.265

HSPA8 (UniProt E9PK54)
inactive: [1] -0.05 | [2] -0.023 | [3] -0.272 | [4] 0.334 | [5] -0.05 | [6] 0.01 | [7] 0.033 | [8] 0.088 | [9] 0.143 | [10] 0.012 | [11] 0.096 | [12] -0.069 | [13] -0.105 | [14] -0.011 | [15] 0.011 | [16] 0.072 | [18] 0.062 | [19] 0.227 | [20] 0.024
active: [17] -0.409

GMEB1 (UniProt Q9Y692)
Sequence of UniProt Q9Y692 (Q9Y692 whole entry, looked up): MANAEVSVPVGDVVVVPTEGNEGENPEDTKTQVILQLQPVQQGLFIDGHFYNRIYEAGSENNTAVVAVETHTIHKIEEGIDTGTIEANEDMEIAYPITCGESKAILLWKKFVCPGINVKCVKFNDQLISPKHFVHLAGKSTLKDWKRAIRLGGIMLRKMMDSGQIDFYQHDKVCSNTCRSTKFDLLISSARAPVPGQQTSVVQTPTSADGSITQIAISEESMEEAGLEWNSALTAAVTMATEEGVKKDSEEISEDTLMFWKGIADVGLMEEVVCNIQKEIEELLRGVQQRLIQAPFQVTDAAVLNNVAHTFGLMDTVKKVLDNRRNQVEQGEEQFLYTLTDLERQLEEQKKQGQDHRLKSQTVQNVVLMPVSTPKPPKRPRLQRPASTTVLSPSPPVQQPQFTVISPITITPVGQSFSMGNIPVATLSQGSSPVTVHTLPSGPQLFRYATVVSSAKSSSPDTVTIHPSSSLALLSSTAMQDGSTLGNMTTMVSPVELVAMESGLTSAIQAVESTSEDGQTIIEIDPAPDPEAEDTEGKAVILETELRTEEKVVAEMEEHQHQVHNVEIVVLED
inactive: [1] -0.036 | [2] 0.02 | [3] 0.04 | [4] -0.045 | [5] 0.025 | [6] -0.11 | [7] 0.03 | [8] 0.049 | [9] -0.038 | [10] 0.01 | [11] -0.12 | [12] -0.048 | [13] -0.04 | [14] -0.036 | [15] -0.06 | [16] 0.001 | [17] 0.019 | [18] 0.044 | [19] -0.204 | [20] -0.03

GABARAPL2 (UniProt P60520)
Sequence of UniProt P60520 (P60520 whole entry, looked up): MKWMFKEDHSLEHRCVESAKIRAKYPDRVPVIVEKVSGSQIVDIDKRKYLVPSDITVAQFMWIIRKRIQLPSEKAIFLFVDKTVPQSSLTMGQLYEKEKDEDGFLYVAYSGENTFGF
inactive: [1] 0.081 | [2] -0.178 | [3] 0.036 | [4] 0.006 | [5] 0.053 | [6] 0.039 | [7] 0.031 | [8] 0.005 | [9] -0.073 | [10] -0.151 | [11] -0.168 | [12] 0.096 | [13] -0.015 | [14] -0.028 | [15] -0.014 | [16] -0.004 | [17] 0.046 | [18] 0.279 | [19] -0.003 | [20] 0.03

IDI1 isoform 2 (UniProt Q13907)
Sequence of UniProt Q13907 (Q13907 whole entry, looked up): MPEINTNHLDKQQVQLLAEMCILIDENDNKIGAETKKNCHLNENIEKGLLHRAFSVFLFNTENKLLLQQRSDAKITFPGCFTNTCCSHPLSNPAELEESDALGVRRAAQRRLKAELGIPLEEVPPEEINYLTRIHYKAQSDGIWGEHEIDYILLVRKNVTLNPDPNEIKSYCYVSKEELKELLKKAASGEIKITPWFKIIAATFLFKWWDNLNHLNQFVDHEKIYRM
inactive: [1] 0.052 | [2] 0.093 | [3] 0.062 | [4] -0.018 | [5] 0.069 | [6] 0.014 | [7] 0.057 | [8] -0.028 | [9] -0.063 | [10] 0.045 | [11] -0.019 | [12] -0.038 | [13] 0.049 | [14] 0.022 | [15] 0.002 | [16] -0.01 | [17] 0.096 | [18] -0.012 | [19] 0.018 | [20] 0.054
